Here are results for 20 molecules from PubChem BioAssay (Tox21).

Results filed as inconclusive are left out. Where a call stands in place of a potency, no number is given. Activity calls are given as the source filed them. The call rests on the fitted dose curve; in most records, active means well fitted cell-killing curve with a large enough effect in the repeat runs; inconclusive means weak or mixed curves, or effect the other way; inactive means no such curve, though single readings can be large or run the other way.
Potency means the concentration at half of the fitted maximal effect.

The assay is described as follows: qHTS assay to identify small molecule agonists of the farnesoid-X-receptor (FXR) signaling pathway - cell viability counter screen (AID 743218). Further: nearly all actives have a fitted effect of over 45% in size. The note with it: FXR-bla HEK293T viability, CellTiter-Glo luminescence, 16 h; series mostly up to 62.6 µM. Put shortly:
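In GeneBLAzer FXR-UAS-bla HEK 293T cells, compounds act for 16 h at 37 C. Cell viability is then scored in the reporter wells by CellTiter-Glo, 30 min at RT, luminescence.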
A general note: qHTS replaces the single test concentration by a dilution series.
As to `CC(=O)Oc1ccc2c(c1)CC[C@@H]1[C@@H]2CC[C@]2(C)[C@@H](O)CC[C@@H]12`, the Potency result was “inactive”.
With `CC(N)CN` (stereo not given), the Potency result was “inactive”.
Regarding `Cc1cc(OI)c(C(C)C)cc1-c1cc(C(C)C)c(OI)cc1C`, the Potency result is “inactive”.
For `O=C(CCCN1CCN(c2ccc(F)cc2)CC1)NC1c2ccccc2CSc2ccccc21` (stereo not given), the Potency is 10.6 µM (active).
With `COCCOC`, the Potency entry was “inactive”.
As for `O=C(CS)OCCOC(=O)CS`, the Potency entry is “inactive”.
With `COC(OC)(C(=O)c1ccccc1)c1ccccc1`, the Potency entry is “inactive”.
With `CO/N=C1\CN(c2nc3c(cc2F)c(=O)c(C(=O)O)cn3C2CC2)CC1CN` (stereo not given), the Potency entry is “inactive”.
The same measure for `CC(C)C(OC(=O)c1ccccc1)C(C)(C)COC(=O)c1ccccc1` (stereo not given): “inactive”; for `O=C(Nc1ccc([N+](=O)[O-])cc1)Nc1ccc([N+](=O)[O-])cc1`: 0.75 µM (active); for `CC(C)(CCl)c1ccccc1`: “inactive”.
The same measure for `CC[C@@H]([C@H](C)O)n1ncn(-c2ccc(N3CCN(c4ccc(OC[C@@H]5CO[C@@](Cn6cncn6)(c6ccc(F)cc6F)C5)cc4)CC3)cc2)c1=O`: 29.8 µM (active); for `CO[C@@]12[C@H](COC(N)=O)C3=C(C(=O)C(C)=C(N)C3=O)N1C[C@@H]1N[C@@H]12`: “inactive”; for `Cc1ccc(S)cc1`: “inactive”.
`CC(C)c1nnc2ccc(-c3ocnc3-c3cc(F)ccc3F)cn12`: the Potency result was “inactive”.
In the case of `O=C(c1ccc(O)cc1)c1ccc(Cl)cc1`, the Potency result was “inactive”.
The entry for `CC(C)(O)c1ccccc1CC[C@@H](SCC1(CC(=O)O)CC1)c1cccc(/C=C/c2ccc3ccc(Cl)cc3n2)c1` is “inactive”; for `O=Cc1c(Cl)cccc1Cl` it is “inactive”.
As for `CC#N`, the Potency entry was “inactive”.
The same measure for `NC(=O)N(O)[C@@H]1COc2cc(OCc3ccccc3)ccc21`: “inactive”.
